38 compounds from PubChem BioAssay (NCATS) can be followed below.

Inconclusive results are not listed. The source made the active and inactive calls. Calls come from the whole dose curve; as a rule, active = well fitted curve in the direction sought with a large enough effect; inconclusive = small, poorly fitted or top-dose-only effect, or another doubt; inactive = no such curve, though single readings can be large or run the other way.
% is set by controls: 0 for no effect and ±100 for the full control effect.

Chain of Metallo-beta-lactamase type 2 (Klebsiella pneumoniae) (C7C422 whole entry, looked up): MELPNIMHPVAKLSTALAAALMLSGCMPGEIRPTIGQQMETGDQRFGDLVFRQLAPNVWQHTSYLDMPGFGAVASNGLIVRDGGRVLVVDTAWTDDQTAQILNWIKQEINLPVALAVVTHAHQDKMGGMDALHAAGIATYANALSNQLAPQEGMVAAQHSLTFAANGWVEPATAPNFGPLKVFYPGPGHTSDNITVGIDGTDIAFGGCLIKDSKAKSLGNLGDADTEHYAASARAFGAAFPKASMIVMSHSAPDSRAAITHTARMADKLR

The assay has as its target Metallo-beta-lactamase type 2 (Klebsiella pneumoniae) (UniProt C7C422). Put plainly: qHTS to identify inhibitors of the New Delhi Metallo-beta-lactamase (NDM): assay validation screen against the NCATS LOPAC Collection (AID 1794843).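 Note: nitrocefin turnover by NDM-1 measured as 485 nm absorbance at plateau.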 The conditions noted are these: NDM-1 enzyme, nitrocefin hydrolysis, absorbance 485 nm; series mostly up to 38.4 µM; activity change, negative = inhibition: at the top concentration. In short, it runs like this:
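Enzyme 2 nM final, 50 mM HEPES pH 7.0, 1 uM ZnSO4, 0.01% Tween20; cpds in DMSO, preincub w/ enzyme; + nitrocefin (50 uM stock); A485 at plateau; no-enzyme column as blank.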
Consider `C=CC[C@H](N)C(=O)O`, for which the “activity change, negative = inhibition” value was -7.22% (inactive).
As for `O=c1cc(-c2ccccc2F)[nH]c2cc3c(cc12)OCO3`, the figure is -8.45% (inactive).
As for `N=C(N)c1ccc(N)cc1`, the figure is -8.74% (inactive); as for `CCCCCCCCCCCCCCSCC(=O)O`, -6.49% (inactive).
As for `CC(C)(C)c1cc(/C=C(\C#N)C(N)=S)cc(C(C)(C)C)c1O`, the figure is 1.73% (inactive).
Consider `NCCCNCCCCNCCCN`, for which the “activity change, negative = inhibition” value is -0.297% (inactive).
Consider `N[C@@H](CCCC(=O)O)C(=O)O`, for which the “activity change, negative = inhibition” value is 1.92% (inactive).
Next, `CC[n+]1c(/C=C/C=C2/N(C)c3ccccc3C2(C)C)sc2ccccc21`: 3.86% (inactive); `Nc1nc2c(nc(Br)n2C2OC3COP(=O)(O)O[C@@H]3C2O)c(=O)[nH]1` (stereo partly drawn): 0.198% (inactive).
For `COCc1nc2c([nH]1)c(=O)n(C)c(=O)n2CC(C)C`, the “activity change, negative = inhibition” value is -5.87% (inactive).
As for `CO/N=C(\C(=O)N[C@@H]1C(=O)N2C(C(=O)O)=C(CSc3nc(=O)c(O)nn3C)CSC12)c1csc(N)n1` (stereo partly drawn), the figure is -1.1% (inactive); as for `O=c1ccc2c(OCCCCc3ccccc3)c3ccoc3cc2o1`, -0.209% (inactive); as for `CCCn1c(=O)c(C)cn2nc(N)nc12`, -0.53% (inactive).
As to `C=C(C)C1CC=C(C(=O)O)CC1` (stereo not drawn), the “activity change, negative = inhibition” value was -0.623% (inactive).
In the case of `CC#CCOC(=O)c1c(C)nc2sc3c(c2c1N)CCC(O)C3` (stereo not drawn), the “activity change, negative = inhibition” value was 1.04% (inactive).
As for `CC(N)=NCCCC[C@@H](N)C(=O)O`, the figure is -22.4% (inactive).
Next, `CCn1c(=O)[nH]c2cc(Cl)c(Cl)cc21`: 12.9% (inactive); `CCCCCCCC/C=C\CCCCCCCC(=O)NCCc1ccc(O)c(O)c1`: -3.27% (inactive); `O=C(c1ccc2c(c1)OCCO2)N1CCCCC1`: -1.82% (inactive).
Next, `NC(Cc1cccc(-c2ccccc2CP(=O)(O)O)c1)C(=O)O` (stereo not drawn): -2.71% (inactive); `CCCCCCC(=O)OC1CC(C)(C)NC(C)(C)C1`: -8.25% (inactive).
`Cc1cccc(C2CN(C)CCc3c2cc(O)c(O)c3Cl)c1` (stereo not drawn): the “activity change, negative = inhibition” value is -10.2% (inactive).
As for `CN(CC[C@@H](Oc1ccc(C(F)(F)F)cc1)c1ccccc1)CC(=O)O`, the figure is -5.62% (inactive); as for `CCOC(=O)C12CC1/C(=N/O)c1ccccc1O2` (stereo not drawn), 0.433% (inactive); as for `CCCCS(=N)(=O)CC[C@H](N)C(=O)O` (stereo partly drawn), -4.72% (inactive).
For `N#CC(C#N)=C(N)/C(C#N)=C/c1ccc(O)cc1`, the “activity change, negative = inhibition” value is 8.75% (inactive).
Next, `Cc1nc(N=Nc2cc(S(=O)(=O)O)c3cc([N+](=O)[O-])cc(S(=O)(=O)O)c3c2)c(COP(=O)(O)O)c(C=O)c1O`: -10.3% (inactive); `NC(N)=NC(N)=Nc1cccc(Cl)c1`: 5.06% (inactive).
Next, `Cn1cc(C(=O)OCC2CCN(CCNS(C)(=O)=O)CC2)c2ccccc21`: 3.91% (inactive).
Next, `Oc1ccc(Cn2cc[nH]c2=S)cc1`: -6.07% (inactive); `COc1ccc2c(c1)CCC1C2CC[C@@]2(C)C1CC[C@@H]2NCCCCCCN1C(=O)C=CC1=O` (stereo partly drawn): -3.75% (inactive); `COc1cc(C(O)C(=O)O)ccc1O` (stereo not drawn): 1.88% (inactive).
In the case of `CN1CCCC1CCOC(C)(c1ccccc1)c1ccc(Cl)cc1` (stereo not drawn), the “activity change, negative = inhibition” value is 5.25% (inactive).
`O=C(O)C1=CCNCC1`: the “activity change, negative = inhibition” value is 8.61% (inactive).
As to `O=c1oc(Cl)c(Cl)c2ccccc12`, the “activity change, negative = inhibition” value is -21.1% (inactive).
As for `NCCS(=O)O`, the figure is 5.51% (inactive); as for `N=C(N)SCCN`, 0.232% (inactive); as for `CCC(=O)N1CCN(C(=O)c2ccccc2)CC1`, 3.94% (inactive).
